Records with an inconclusive call do not appear. Active and inactive are the calls of the source. Calls come from the whole dose curve; as a rule, active = well fitted inhibition curve with a large enough effect; inconclusive = small, poorly fitted or top-dose-only effect; inactive = flat fitted curve, though single readings scatter. Peptide text beside a SMILES is read from it.
These molecules were tested against Ubiquitin carboxyl-terminal hydrolase 1 (Homo sapiens) (UniProt O94782) (assay: Inhibitors of USP1/UAF1: Pilot qHTS (AID 504865; note: nearly all actives have a fitted effect of over 35% in size;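 for activity change, negative = inhibition: rhodamine fluorescence freed from ubiquitin-rhodamine substrate followed over time; top concentration of the series differs between compounds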)). Details: purified USP1/UAF1, Ub-rhodamine cleavage fluorescence; series mostly up to 114 µM; activity change, negative = inhibition: at the top concentration.
Chain of Ubiquitin carboxyl-terminal hydrolase 1 (Homo sapiens) (O94782 whole entry, looked up): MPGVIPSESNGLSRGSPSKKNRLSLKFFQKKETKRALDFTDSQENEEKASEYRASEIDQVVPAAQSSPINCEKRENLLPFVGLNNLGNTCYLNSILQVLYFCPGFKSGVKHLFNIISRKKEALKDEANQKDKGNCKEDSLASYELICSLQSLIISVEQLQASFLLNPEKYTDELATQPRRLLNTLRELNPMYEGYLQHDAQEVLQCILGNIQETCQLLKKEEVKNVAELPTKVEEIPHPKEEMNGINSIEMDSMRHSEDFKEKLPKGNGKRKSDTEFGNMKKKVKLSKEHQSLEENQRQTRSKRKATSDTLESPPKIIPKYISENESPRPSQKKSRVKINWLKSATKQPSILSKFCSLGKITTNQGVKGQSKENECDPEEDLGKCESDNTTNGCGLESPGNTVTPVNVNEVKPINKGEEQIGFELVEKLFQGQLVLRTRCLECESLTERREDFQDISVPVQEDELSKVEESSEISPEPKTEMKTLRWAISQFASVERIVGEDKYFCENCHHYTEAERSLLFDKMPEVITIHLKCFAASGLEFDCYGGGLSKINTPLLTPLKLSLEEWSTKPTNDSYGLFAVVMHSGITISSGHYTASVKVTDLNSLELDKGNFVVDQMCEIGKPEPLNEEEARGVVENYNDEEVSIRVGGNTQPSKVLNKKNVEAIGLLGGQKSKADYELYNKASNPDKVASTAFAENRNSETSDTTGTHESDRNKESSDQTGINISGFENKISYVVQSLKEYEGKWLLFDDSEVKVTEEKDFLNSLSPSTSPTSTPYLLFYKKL
Text: Deubiquitinating enzymes (DUBs) are a class of enzymes that can cleave isopeptide bond formed between the C-terminal carboxylate of ubiquitin and a lysine side-chain amino group on the target protein. Among them, ubiquitin specific proteases (USPs) constitute the largest DUB family. Human USPs are emerging as promising targets for pharmacological intervention because of their connection to a number of human diseases, including prostate, colon and breast cancer (1, 2), pediatric acute lymphoblastic leukemia (3), and familial cylindromatosis (4). The advantage of inhibiting USPs lies in the potential specificity of therapeutic intervention that can lead to better efficacy and reduce nonspecific side effects.
In a collaboration between the University of Delaware and the NIH Chemical Genomics Center, a high-throughput screen assay was developed to screen for USP1/UAF1 inhibitors. This miniaturized assay has a fluorescent read-out and is used to screen the NIH Molecular Libraries Small Molecule Repository (MLSMR) in order to identify a small molecule that inhibits USP1.
NIH Chemical Genomics Center [NCGC]
NIH Molecular Libraries Probe Centers Network [MLPCN]
Assay Submitter (PI): Zhihao Zhuang, University of Delaware
1. Priolo, C., et al. (2006) The isopeptidase USP2a protects human prostate cancer from apoptosis. Cancer Res 66, 8625-8632
2. Popov, N., et al. (2007) The ubiquitin-specific protease USP28 is required for MYC stability. Nat Cell Biol 9, 765-774
3. De Pitta, C., et al. (2005) A leukemia-enriched cDNA microarray platform identifies new transcripts with relevance to the biology of pediatric acute lymphoblastic leukemia. Haematologica 90, 890-898
4. Kovalenko, A., et al. (2003) The tumour suppressor CYLD negatively regulates NF-kappaB signalling by deubiquitination. Nature 424, 801-805
3 microliters of reagents (buffer in columns 3 and 4 as negative control and 1nM USP1/UAF1 complex in columns 1, 2, and 5-48) are dispensed into Greiner black solid bottom 1536-well assay plates. Compounds are then transferred via Kalypsys pin tool equipped with 1536-pin array (10nl slotted pins, V&P Scientific, San Diego, CA). Following an incubation step of 15 min at room temperature, 1ul of Ub-Rho substrate (150nM final concentration) is added to initiate the reaction. The plates are immediately centrifuged at 1000 rpm for 15 seconds, and subsequently transferred to a ViewLux high-throughput CCD imager (PerkinElmer) wherein kinetic measurements of fluorescence are acquired using 480 nm excitation/540 nm emission filter set (6 reads every 60 seconds, see Table 1). All reagents are diluted in an assay buffer consisting of 50mM HEPES (pH 7.8), 0.5mM EDTA, 0.1 mg/ml BSA, 1mM TCEP, and 0.01% Tween-20.
% is set by controls: 0 for no effect and ±100 for the full control effect; potency is the fitted concentration of half-maximal effect.

SMILES | Potency | activity change, negative = inhibition
CCCCCCCC/C=C\CCCCCCCC(=O)O | 35.5 µM (active) | 
CC(=O)Oc1c(C)cc(OCC(O)CNC(C)C)c(C)c1C (stereo not given) |  | -6.22% (inactive)
Cc1c(C)c2c(c(C)c1O)CC[C@@](C)(CCC[C@@H](C)CCC[C@@H](C)CCCC(C)C)O2 |  | -0.831% (inactive)
OCc1ccccc1O[C@@H]1O[C@H](CO)[C@@H](O)[C@H](O)[C@H]1O |  | -3.98% (inactive)
C#CCOc1ccc2c(C)cc(=O)oc2c1 |  | -8.28% (inactive)
C[C@H]1C[C@H]2[C@@H]3CCC4=CC(=O)C=C[C@]4(C)[C@@]3(F)[C@@H](O)C[C@]2(C)[C@@]1(O)C(=O)CO |  | -8.34% (inactive)
CO[C@H](C(=O)[C@@H](O)[C@@H](C)O)C1Cc2cc3cc(O[C@H]4C[C@@H](O[C@H]5C[C@@H](O)[C@H](O)[C@@H](C)O5)[C@@H](O)[C@@H](C)O4)c(C)c(O)c3c(O)c2C(=O)[C@H]1O[C@H]1C[C@@H](O[C@H]2C[C@@H](O[C@H]3C[C@](C)(O)[C@H](O)[C@@H](C)O3)[C@H](O)[C@@H](C)O2)[C@H](O)[C@@H](C)O1 (stereo not given in full) |  | 2.01% (inactive)
Cc1cc(/C=C/c2ccc3cc(N(C)C)ccc3[n+]2C)c(C)n1-c1ccccc1 | 44.7 µM (active) | 
Clc1cc(Cl)c(OCC#CI)cc1Cl |  | -5.4% (inactive)
CC(O)CO (stereo not given) |  | -0.733% (inactive)
CCCCCCCCCCCCCC[n+]1ccc(C)cc1 | 56.2 µM (active) | 
CCCC(=O)Nc1ncnc2c1ncn2[C@@H]1O[C@@H]2COP(=O)(O)O[C@H]2[C@H]1OC(=O)CCC |  | -6.16% (inactive)
COC(=O)CCC(=O)CN |  | -2.44% (inactive)
O=S(=O)(O)O |  | 2.11% (inactive)
CC(C(=O)O)c1ccc(N2Cc3ccccc3C2=O)cc1 (stereo not given) |  | -11.2% (inactive)
Nc1c(Br)cc(Br)cc1CNC1CCC(O)CC1 (stereo not given) | inactive | 
O=S(=O)(O)c1cc(O)c2c(N=Nc3ccc(Nc4ccccc4)c4c(S(=O)(=O)O)cccc34)cc(S(=O)(=O)O)cc2c1 | 11.2 µM (active) | 
CCCCCCC(O)C/C=C/CCCCCCCC(=O)O (stereo not given) |  | -6.35% (inactive)
O=C(O)CCC(=O)C(=O)O |  | -2.49% (inactive)
CC1=CCC(C(C)(C)O)CC1 (stereo not given) |  | 1.36% (inactive)

SMILES | Potency | activity change, negative = inhibition
Cc1cn([C@H]2C[C@H](O)[C@@H](CO)O2)c(=O)[nH]c1=O | inactive | 
Nc1c(N=Nc2ccc(-c3ccc(N=Nc4cc(S(=O)(=O)O)c5ccccc5c4N)cc3)cc2)cc(S(=O)(=O)O)c2ccccc12 | 15.8 µM (active) | 
CCOC(C)=O |  | -6.58% (inactive)
CN1Cc2c(N)cccc2C(c2ccccc2)C1 (stereo not given) | inactive | 
O=C(O)CC/C=C\CC[C@H]1[C@@H](N2CCCCC2)[C@@H](O)C[C@@H]1OCc1ccc(-c2ccccc2)cc1 |  | -7.69% (inactive)
CCCCCCOc1ccc(C(=N)N(CCCC)CCCC)c2ccccc12 | 39.8 µM (active) | 
NC(=O)c1ncn(C2OC(CO)C(O)C2O)n1 (stereo not given) |  | 2.23% (inactive)
O=C(O)c1cc(O)c2c(c1)[O][Bi][O]2 |  | -3.77% (inactive)
CC[N+](C)(C)Cc1ccccc1Br |  | 2.14% [at 54.9 µM] (inactive)
IC(I)I |  | -3.81% (inactive)
C[C@]12CCC(=O)C=C1CC[C@@H]1[C@@H]2[C@@H](O)C[C@@]2(C)[C@H]1CC[C@]2(O)C(=O)COP(=O)(O)O |  | -4.28% (inactive)
Cc1ccccc1 |  | 0.25% (inactive)
CC1(C)S[C@@H]2[C@H](NC(=O)[C@@H](NC(=O)N3CCNC3=O)c3ccccc3)C(=O)N2[C@H]1C(=O)O |  | 4.8% [at 54.9 µM] (inactive)
CC(=O)N[C@@H](CC(=O)O)C(=O)N[C@@H](CCC(=O)O)C(=O)O (Ac-Asp-Glu-OH) | inactive | 
CCCCC(CC)COC(=O)CC(C(=O)OCC(CC)CCCC)S(=O)(=O)O (stereo not given) | 50.1 µM (active) | 
CCCCCCCCCCCC[n+]1ccc2ccccc2c1 | 89.1 µM (active) | 
O=S(=O)(O)c1ccc2c(N=Nc3ccc(S(=O)(=O)O)c4ccccc34)c(O)c(S(=O)(=O)O)cc2c1 | 17.8 µM (active) | 
CCCCCCCCCCCCCCCC(=O)OCC(COC(=O)CCCCCCCCCCCCCCC)OC(=O)CCCCCCCCCCCCCCC |  | -8.34% (inactive)
C=CCSSSCC=C |  | -3.54% (inactive)
CC(C)(C)C(=O)OCOC(=O)[C@@H]1N2C(=O)[C@@H](N=CN3CCCCCC3)[C@H]2SC1(C)C |  | 5.74% [at 54.9 µM] (inactive)

From PubChem BioAssay (NCATS)
